Compound activity as filed in PubChem BioAssay.
HT1080-NT tox – kills 2HG-producing HT-1080-NT fibrosarcoma cells; AID 686970; Potency, µM (top dose mostly 46.1 µM), inactives show top-dose activity, negative = less viability, actives largely listed as cytotoxic; HT-1080-NT fibrosarcoma viability, CellTiter-Glo ATP luminescence, 48 h; 360,000 tested, 1.6% active;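 also: NT is the 2HG producing partner of a matched IDH1 knockdown line; 0% = DMSO-treated cells and -100% = media-only wells without cells; nearly all actives have a fitted effect of over 55% in size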
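HT-1080-NT; 750 cells/well; 5% FBS RPMI; 48 h compound, 37 degrees C; CellTiter-Glo luminescence; curve fitting and curve-class assignment.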
KB-V1 cytotox – kills drug-selected multidrug resistant KB-V1 cells | KB-V1 MDR cells viability, CellTiter-Glo, 72 h | Potency, µM (titrated, usually from 46.1 µM), hits mostly cytotoxic | 400,000 tested, 3.4% active | AID 1347076; also: % is scaled to controls: 0 for no effect and ±100 for the full control effect; nearly all actives have a fitted effect of over 60% in size
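KB-V1 cells (P-gp-expressing MDR subline of KB-3-1) in phenol-red-free DMEM with 10% FBS were exposed to library compounds over a concentration series for 72 h at 37 degrees C. Viability read by CellTiter-Glo luminescence; concentration-effect curves fitted after normalization.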
KB-3-1 tox – kills parental KB-3-1 adenocarcinoma cells. KB-3-1 viability, CellTiter-Glo ATP luminescence, 72 h. Potency, µM (series often up to 46.1 µM), most hits filed as cytotoxic. 400,000 tested, 1.4% active. AID 1347075; also: % is scaled to controls: 0 for no effect and ±100 for the full control effect; nearly all actives have a fitted effect of over 60% in size
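Cytotoxicity in the drug-sensitive parental line KB-3-1 was scored as loss of CellTiter-Glo luminescence following 72 h incubation with compound. Values come from curve fitting of normalized concentration-response data.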
MCF10A rerep – inducers of DNA re-replication in MCF 10A breast cells. MCF 10A DNA re-replication, Hoechst nuclear intensity, 48 h. Potency, µM (doses to about 46.1 µM), for the others: at the highest dose activity, positive = re-replication, hits mostly activators. AID 624296. 350,000 tested, 2.9% active; also: % of control where 0% means no effect; nearly all actives have a fitted effect of over 50% in size
HT1080 IDH1KD tx – kills HT-1080 cells with IDH1 knockdown; HT-1080 IDH1 knockdown viability, ATP luminescence, 48 h; Potency, µM (series often up to 46.1 µM), without a hit: at the top dose activity, negative = toxicity, usual class: cytotoxic; 360,000 tested, 2% active; AID 686971;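 also: 0% = DMSO wells and -100% = cell-free medium wells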
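IDH1KD HT-1080 cells, 750/well, RPMI + 5% FBS; compound pinned after 2 h settling; 48 h, 37 °C; CellTiter-Glo luminescence; % activity normalised to DMSO and no-cell wells; curves fitted, classed by r2 and efficacy.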
SW480 rerep – DNA re-replication induction in SW480 cells | SW480 DNA re-replication, Hoechst DNA content imaging, 48 h | Potency, µM (highest dose often 46.1 µM), inactives show at the top dose re-replication activation, usual class: activators | 340,000 tested, 1.8% active; also: % of control where 0% means no effect; nearly all actives have a fitted effect of over 55% in size
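Per well, 250 cells were exposed to pinned compound for 48 hr. Nuclear DNA was visualised with Hoechst (40 min, 37 C) and total object intensity recorded by fluorescence scanning.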
* marks the source's active call; other numbers are inactive results; i = inactive; ? = inconclusive; . = no result given; ! = not active in a repeat; [ ] = dose if it differs, or a comment. Only some compounds are listed: those with a hit (about 7.9% of all), similar ones and a draw of the others. Calls follow the shape of the dose curve; as a rule, active = well fitted curve in the direction sought with a large enough effect; inconclusive = small, poorly fitted or top-dose-only effect, or another doubt; inactive = no such curve, though single readings can be large; an effect the other way counts as inactive or inconclusive. Potency is read from the fitted curve at half-maximal effect.

SMILES	HT1080-NT tox	KB-V1 cytotox	KB-3-1 tox	MCF10A rerep	HT1080 IDH1KD tx	SW480 rerep
CC(C)/C=C(/C(=O)c1ccc(Cl)cc1Cl)n1cncn1	-16%	i	i	?	0%	?
COc1ccc(C2=NC(c3ccccc3)CO2)cc1 (stereo unspecified)	.	.	.	3%	.	6%
O=C(c1cc(-c2cccc(Cl)c2)nc2ccccc12)N1CCN(c2ccccn2)CC1	-2%	?	i	?	-13%	?
COc1cc2nc(SCc3ccc(C(F)(F)F)cc3)n(Cc3cccs3)c(=N)c2cc1OC	0%	i	i	-1%	-2%	-22%
Cn1c(CSc2ccccc2)c(C#N)c2ccccc21	-2%	16µM*	i	-5%	-26%	-4%
CCCCC(=O)N/C(N)=N/c1nc2ccccc2o1	-1%	i	i	7%	-10%	1%
COc1cc2c(cc1OC)CN(C(=O)c1ccc3nc[nH]c3c1)CC2	10µM*	i	?	8.2µM*	12µM*	5.8µM*
O=C(Nc1ccc(CN2CCOCC2)cc1)c1ccc(-c2ccc(Br)cc2)o1	14µM*	21µM*	i	?	?	?
COc1cc(C)ccc1OCCOCCOc1ccccc1[N+](=O)[O-]	1%	i	i	4%	2%	1%
CN(C)c1ccc(C=c2c3ccccc3n3c2cc(-c2ccccc2)[n+]3C)cc1	?	16µM*	?	-9%	21µM*	?
CC(C)OCCCNC(=O)c1ccccc1NC(=O)C1=CSCCO1	-4%	i	i	8%	2%	?
CC1(C)Cc2c(sc(NC(=O)C(=O)N3CCCCC3)c2C(N)=O)CO1	13%	i	i	13%	12%	0%
Cc1ccc([C@H]2C[C@@H](O)[C@H](n3cc(-c4ccc(F)cc4)nn3)CN2Cc2cccs2)cc1	-8%	i	i	.	11%	.
CCCCOc1ccc(CNC(=O)C2COc3ccc(OC)cc3C2)cc1 (stereo unspecified)	.	i	i	.	.	.
CCN(CC)CCN(Cc1cc2cc3c(cc2[nH]c1=O)OCCO3)C(=S)NCC(C)C	-12%	i	i	?	?	-1%
Cc1[nH]c2ccccc2c1/C=C/c1c(C)[nH]c2ccccc12	.	i	?	.	.	.
Cc1ccc(C)n1-n1cnc2sc3c(c2c1=O)CCC3	7%	i	i	-1%	-1%	?
COc1nc(Nc2nc3ccccc3c(=O)[nH]2)nc2ccc(C)cc12	1.3µM*	?	?	?	1.3µM*	4.6µM*
COc1ccc(S(=O)(=O)N2CCCN(CC(=O)Nc3ccccc3F)CC2)cc1	15%	9.2µM*	i	1%	-5%	12%
CCOc1cc2c(c3c1C(c1ccccc1)N(S(=O)(=O)c1ccc(C)cc1)C3)C(=O)C=CC2=O (stereo unspecified)	6.5µM*	?	?	.	12µM*	.
C[C@@H](CSc1ccccc1)CN1CC[C@H](C(C)(C)C)CCC1=O	0%	18µM*!	?	?	17%	-6%
CCOC(=O)c1c(-c2ccccc2)oc2ccc(O)c(CN3CCN(C)CC3)c12	?	21µM*	?	23µM*	?	15%
Cc1ccc(-c2noc(C3CCCN(C(=O)c4cccc(F)c4)C3)n2)cc1 (stereo unspecified)	-11%	i	i	15%	-8%	-1%
CCN1/C(=C/c2ccc3cc(C)cc(C)c3[n+]2CC)Sc2cc(C)ccc21	7.3µM*	i	i	5.8µM*	?	0%
CCN(CC)C(=O)[C@H]1C[C@H](CC(=O)NCC23CC4CC(CC(C4)C2)C3)C(=O)N2CCc3c([nH]c4ccc(Cl)cc34)[C@]12C	-1%	?	i	3%	1%	15µM*
SMILES	HT1080-NT tox	KB-V1 cytotox	KB-3-1 tox	MCF10A rerep	HT1080 IDH1KD tx	SW480 rerep
Cc1c(C(=O)N2CCN(Cc3ccccc3)CC2)sc2ncnc(N3CCOCC3)c12	0%	18µM*	i	8%	-1%	0%
Cc1ccc(O)c(-c2cc(-c3cccc(F)c3)n[nH]2)c1	1%	?	?	26µM*	-1%	?
COCc1cc(C)nc2sc(C(=O)Nc3ccc(C(C)=O)cc3)c(N)c12	.	?	i	.	.	.
Cc1sc2nc(C)n(/N=C/c3ccc(O)cc3)c(=O)c2c1C	3%	i	i	1%	13%	0%
Cc1ccc2nc(SCc3nc4ccccc4c(=O)[nH]3)[nH]c2c1	-13%	?	i	?	-11%	1%
COc1ccc(CNn2c(-c3cccs3)nc3ccccc3c2=O)cc1OC	-27%	23µM*	i	?	-28%	?
CC[C@]12c3[nH]c4ccc(Cl)cc4c3CCN1C(=O)[C@@H](CC(=O)NCC13CC4CC(CC(C4)C1)C3)C[C@@H]2C(=O)N1CCN(C(=O)c2ccco2)CC1	?	?	?	21µM*	18µM*	?
O=C(NNC(=O)c1cccnc1SCc1cccc([N+](=O)[O-])c1)c1ccc(F)cc1	-18%	16µM*	?	10%	-11%	2%
CC(Oc1cc2oc(=O)c3c(c2cc1Cl)CCC3)C(=O)NCc1ccccn1 (stereo unspecified)	8%	?	i	4%	4%	-10%
CCc1ccc(C(=O)C(C)OC(=O)Cc2n[nH]c(=O)c3ccccc23)cc1 (stereo unspecified)	?	?	9.2µM*	15µM*	13µM*	?
COc1cccc(NC(=O)c2ccco2)c1	7%	i	i	2%	0%	-1%
Cc1ccc2[nH]c3c(c2c1)CCNC3=O	-4%	5.8µM*	?	0%	-15%	-13%
COc1cccc(C(=O)Nc2nc3ccc(S(=O)(=O)N4CCCC4)cc3s2)c1	.	?	13µM*	.	.	.
CC(C)(C)C(=O)c1cnc(Nc2ccccc2Cl)s1	-20%	i	?	-2%	-9%	-6%[9.22 µM]
CC[n+]1ccc(/C=C2\Sc3ccccc3N2CCCS(=O)(=O)[O-])c2ccccc21	-16%	i	i	1%	-7%	-4%
CN(CC(=O)NCCc1ccc(S(N)(=O)=O)cc1)CC(=O)Nc1ccccc1Cl	0%	i	i	-5%	-1%	-3%
Cc1c(C(=O)OCCOC(C)C)[nH]c2c1C(=O)CC(c1ccco1)C2 (stereo unspecified)	0.41µM*	0.46µM*	0.52µM*	?	0.33µM*	1.5µM*
O=C1c2ccccc2NC2(CCCCC2)N1N=C1CCCCC1	12%	i	i	7%	23%	-2%
Cc1cc(C)c(S(=O)(=O)/N=C2\C=C(Nc3ccc(C(=O)O)cc3)C(=O)c3ccccc32)c(C)c1	8.2µM*	i	?	17%	4.1µM*	?
